# Experimental data published in PubChem BioAssay (NCATS).
# Inconclusive results are not listed. Calls of active or inactive are those of the source. Unless noted, calls follow the shape of the dose curve; as a rule, active = well fitted curve in the direction sought with a large enough effect; inconclusive = small, poorly fitted or top-dose-only effect, or another doubt; inactive = no such curve, though single readings can be large; an effect the other way counts as inactive or inconclusive. Starred links: 1 amine or outer side, 2 acyl side, 3 side chain; linkers in the order of their positions; H or OH if unused. Positions of bridges follow the written chain, without caps; N, C: chain ends. Non-standard residues stand in square brackets, D forms with d. Residues, ends and D or L forms follow the SMILES beside them. ξ: configuration not given here. *: point of attachment. X3 = C[C@@H](Oc1ccc([C@H](N[*:1])C(=O)[*:2])cc1)[C@]1(/C=C\C(=O)[*:3])CO1; d(aIle) = CC[C@H](C)[C@@H](N)C(=O)O; X2 = CC(C)[C@@H](O)C(C)C(=O)*; ξNMeF = CNC(Cc1ccccc1)C(=O)O; ξT = CC(O)C(N)C(=O)O; ξS = NC(CO)C(=O)O
# How the values were obtained:
# [1] = system: Zika virus NS2B-NS3 protease (linked construct); assay: Primary screen NINDS Rhodamine qHTS for Zika virus inhibitors (AID 1347160)
# Method in brief: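 In 10 mM Tris-HCl pH 8.0 containing 0.01% Tween 20, linked NS2B-NS3 protease (25 nM final) is exposed to test compounds for 15 min. Cleavage of 1.5 microM Rhodamine110 substrate is tracked by fluorescence over 15 min.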
# [2] = UWB1.289 Cancer Cell Toxicity qHTS against the NCATS CANVASS Library (AID 1347347)
# Method in brief: (§1)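 In this cytotoxicity screen, 1000 cells per well rested 4 hours, then received compound (11 concentrations) for a 72-hour incubation; an ATP-dependent luminescent signal (CellTiter-Glo) was the endpoint.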
# [3] = Panc-1005 Cancer Cell Toxicity qHTS against the NCATS CANVASS Library (AID 1347349)
# Method in brief: as §1
# [4] = UWB1.289-WTBRCA1 Cancer Cell Toxicity qHTS against the NCATS CANVASS Library (AID 1347354)
# Method in brief: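 Cells at 1000/well were given compound 4 h after plating in an 11-point series. Viability was read by CellTiter-Glo luminescence after 72 h at 37 degrees C.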
# [5] = qHTS for Antimalaria activity screened against the NCATS CANVASS Library (AID 1347380)
# Method in brief: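 Red blood cells infected with P. falciparum Dd2 (2.5% hematocrit final, 0.3% parasitemia) were exposed to compounds in an 11-point qHTS series for 72 hr at 37C under 5% O2 and 5% CO2. Lysis buffer with SYBR Green was then added for 18 hr, and fluorescence was read at 485/535 nm.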
# [6] = system: Zika virus NS2B-NS3 protease (linked); assay: 384 well plate NINDS AMC confirmatory qHTS for Zika virus inhibitors (AID 1347163)
# Method in brief: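 Linked NS2B-NS3 protease (final 5 nM, 30 nM or 60 nM) was preincubated with compounds (final up to 1 mM) for ~15 minutes. Ac-VKTGKR-AMC substrate (final 30 microM) then reacted for 25 minutes at room temperature in the dark. Fluorescence (ex 355/em 460 nm) was normalized to no-enzyme and no-inhibitor controls.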
# [7] = Cytotoxicity counterscreen for inhibitors of SARS-CoV-2 cell entry (AID 1645845; calls by dose curve); conditions: outcome: at 57.1 µM (top of the series) unless noted
# Method in brief: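 HEK293-ACE2 cells (Expi293F stably expressing human ACE2) seeded overnight, then compound for 1 h plus 48 h at 37C. Viability as ATP content by luminescence; normalized to wells with cells and media-only wells.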
# [8] = Primary qHTS to identify inhibitors of SARS-CoV-2 cell entry (AID 1645846; calls by dose curve); conditions: SARS-CoV-2 pseudovirus cell entry assay, luminescence; activity change, negative = inhibition: at 57.1 µM (top of the series) unless noted; outcome: at 57.1 µM (top of the series) unless noted
# Method in brief: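 HEK293 cells stably expressing human ACE2, pre-treated 1 h with compound, then infected with MLV particles pseudotyped with Wuhan-Hu-1 spike (C-terminal 19-aa truncation). Luciferase luminescence after 48 h at 37 °C, normalised to spike PP and bald PP.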
# [9] = Primary qHTS for inhibitors of nuclear receptor binding SET domain protein 2 (NSD2) in an isogenic RCH-ACV NSD2 p.E1099K mutant (9B) (AID 1645876)
# [10] = Primary qHTS for inhibitors of nuclear receptor binding SET domain protein 2 (NSD2) in an RCH-ACV wild type WT cells (2C) (AID 1645877)
# [11] = Confirmatory qHTS for VERO E6 Cytotoxicity Assay: Counterscreen for SARS-CoV-2 CPE Assay (AID 1508605; calls by dose curve)
# [12] = qHTS assay to identify inhibitors of the type 1 interferon - major histocompatibility complex class I in skeletal muscle: Counter screen cell viability and HiBit confirmation (AID 1347412); conditions: iHSKM muscle cells + IFN-b, HiBiT or CellTiter-Glo, 24 h
# Method in brief: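 CRISPR HLA-B*08:01-HiBit immortalized human myoblasts (C25cl48) stimulated with 4 ng/ml IFN-beta and compounds (12-point 1:3, top 46 uM final) for 24 h at 37 C. Duplicate plates read by HiBit lytic luminescence or CellTiter Glo ATP.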
smiles,measurement,setting,value
C/C=C/[C@@H]1[C@H]2C[C@@H](C)CC[C@@H]2C(C)=C[C@H]1C(=O)c1c(O)c(-c2ccc(O)cc2)c[nH]c1=O,Potency,[1],22 µM (active)
same,Potency,[2],21.1 µM (active)
C=CC(C)(C)[C@@]12C[C@H]3C(=O)N/C(=C/c4cnc[nH]4)C(=O)N3[C@@H]1Nc1ccccc12,Potency,[2],inactive
same,Potency,[3],inactive
same,Potency,[4],inactive
same,Potency,[5],0.298 µM (active)
C=CC(C)(C)[C@@]12C[C@H]3C(=O)N/C(=C\c4cnc[nH]4)C(=O)N3[C@@H]1Nc1ccccc12,Potency,[2],inactive
same,Potency,[3],inactive
same,Potency,[4],inactive
same,Potency,[5],inactive
COC1C(O)C(C)OC(OC2C(Oc3cccc4c(O)c5c(=O)oc6ccc(C)c7c(=O)oc(c34)c5c67)OC(C)C(O)C2O)C1O (stereo not given),Potency,[3],16.8 µM (active)
CO[C@@]12c3c(C)cc(O)c4c(=O)occ(c34)C(=O)[C@@H]1[C@]13COC(=O)c4c(O)cc(C)c(c41)C(=O)[C@H]2[C@@H]3OC(C)=O,Potency,[1],3.11 µM (active)
same,Potency,[2],5.94 µM (active)
same,Potency,[3],inactive
same,Potency,[5],0.0075 µM (active)
CCC(=O)N[C@@H](C[C@H](C)C(Cl)(Cl)Cl)C(=O)N1C(=O)C=C(OC)[C@@H]1C[C@H](C)C(Cl)Cl,Potency,[3],inactive
same,Potency,[4],inactive
CC[C@@H]1CN2CCc3c([nH]c4cccc(OC)c34)[C@@H]2C[C@@H]1/C(=C\OC)C(=O)OC,Potency,[1],inactive
CC[C@]12C=CCN3CC[C@]4(C(=C(C(=O)OC)C1)Nc1ccccc14)[C@@H]32,Potency,[2],inactive
same,Potency,[3],inactive
same,Potency,[4],inactive
same,Potency,[5],0.042 µM (active)
CO[C@H]1C[C@H](O[C@H]2[C@@H](O)C[C@H](O[C@H]3CC[C@]4(C=O)[C@H]5CC[C@]6(C)C(C7=CC(=O)OC7)CC[C@]6(O)[C@@H]5CC[C@]4(O)C3)O[C@@H]2C)O[C@H](C)[C@H]1O[C@H]1C[C@@H](OC)[C@@H](O[C@@H]2O[C@H](CO)[C@@H](O)[C@H](O)[C@H]2O)[C@@H](C)O1 (stereo not given in full),Potency,[1],44 µM (active)
C/C=C1/CN2C3CC1C1=CCC(=O)N4c5ccccc5[C@@]3(C[C@@H]2C2=C[C@H]3C5CC6N(CC[C@@]67c6ccccc6N(C2=O)[C@@H]37)C/C5=C/C)[C@H]14 (stereo not given in full),Potency,[1],31.1 µM (active)
same,Potency,[3],14.9 µM (active)
same,Potency,[5],1.33 µM (active)
COC1=C(C2=C(OC)C(=O)c3cc4c(c(O)c3C2=O)C(=O)O[C@H](C)C4)C(=O)c2c(cc3c(c2O)C(=O)O[C@H](C)C3)C1=O,Potency,[1],3.3 µM (active)
same,Potency,[4],inactive
same,Potency,[5],inactive
CC[C@@H]1CN2CCC3(Nc4cccc(OC)c4C3=O)[C@@H]2C[C@@H]1/C(=C\OC)C(=O)OC (stereo not given in full),Potency,[1],inactive
same,Potency,[3],inactive
same,Potency,[4],inactive
C=C[C@H]1CN2CCc3c([nH]c4cccc(OC)c34)[C@@H]2C[C@@H]1/C(=C\OC)C(=O)OC,Potency,[1],inactive
same,Potency,[3],inactive
same,Potency,[4],inactive
CO[C@H]([C@@H](C)[C@H]1O[C@]1(C)C[C@H](C)/C=C/C=C(\C)[C@H]1O[C@@H](CC(=O)O)CC[C@@H]1C)[C@@H](C)O,Potency,[2],0.0188 µM (active)
same,Potency,[3],0.0375 µM (active)
same,Potency,[5],0.0666 µM (active)
CN(C)C1C(=O)C(C(N)=O)=C(O)[C@@]2(O)C(=O)C3=C(O)c4c(O)ccc(Cl)c4[C@](C)(O)C3CC12 (stereo not given in full),Potency,[6],282 µM (active)
C[C@]12CCC3[C@@H](CC[C@@H]4C[C@@H](O)CC[C@]34CO)[C@@]1(O)CC[C@@H]2C1=CC(=O)OC1 (stereo not given in full),Potency,[2],1.18 µM (active)
same,Potency,[5],inactive
CC[C@H](C)[C@H]1NC(=O)[C@@H](NC(=O)C(C)[C@H](O)C(C)C)[C@@H](C)OC(=O)C2COC(=O)CNC(=O)/C=C\[C@]3(CO3)[C@@H](C)Oc3ccc(cc3)[C@H](NC1=O)C(=O)N(C)C(Cc1ccccc1)C(=O)NC(C(C)O)C(=O)N2 (stereo not given in full) (X2-T[d(aIle)][X3][ξNMeF][ξT][ξS]; ester 1-C; linker 3-6 via G),Potency,[3],inactive
same,Potency,[4],inactive
O[C@H]1C=C[C@@]23CCN(Cc4cc5c(cc42)OCO5)[C@@H]3C1,Potency,[2],11.8 µM (active)
same,Potency,[3],inactive
c1ccc2nc3c(cc2c1)[nH]c1ccccc13,Potency,[2],inactive
same,Potency,[4],inactive
same,Potency,[5],inactive
CO/C1=C/C(C)=C\[C@@H](C)[C@@H](O)[C@@H](C)C/C(C)=C\C=C/[C@H](OC)[C@@H]([C@@H](C)[C@@H](O)[C@H](C)[C@@]2(O)C[C@@H](O)[C@H](C)[C@@H](C(C)C)O2)OC1=O,Potency,[7],1.58 µM (active)
same,Potency,[8],1.58 µM (active)
same,Potency,[9],0.0494 µM (active)
same,Potency,[10],0.0393 µM (active)
COC[C@H]1OC(=O)c2coc3c2[C@@]1(C)C1=C(C3=O)[C@@H]2CC[C@H](O)[C@@]2(C)C[C@H]1OC(C)=O,Potency,[9],13.2 µM (active)
same,Potency,[10],11.8 µM (active)
COC(=O)[C@@]12OC[C@]34[C@H]([C@@H](O)[C@@H]1O)[C@@]1(C)CC(=O)C(O)=C(C)[C@@H]1C[C@H]3OC(=O)[C@H](OC(=O)/C=C(\C)C(C)C)[C@@H]24,Potency,[11],0.127 µM (active)
same,"activity change, negative = inhibition",[8],-94.1%
same,Potency,[9],0.296 µM (active)
same,Potency,[10],0.235 µM (active)
same,Potency,[12]; HiBiT,0.0883 µM (active)
same,"activity change, negative = inhibition","[12]; Viability, at 45.9 µM (top of the series)",-8.02% (inactive)
